# Key:
# Assay in all cases: PBM binding z-score (relative to random genomic background probes); higher = stronger binding; sequences stand for … in GC…GCGATTGACAGCGTAGAATGAAGG
# [1] = system: FXR:RXRa (NR concentration 270 nM, RXRa partner concentration 90 nM)
# Procedure, shortened: (§1)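 Regression normalization was applied to scanned fluorescence from custom Agilent 4×180K protein-binding microarrays. Before scanning, arrays were incubated 1 h with ligand-free nuclear receptor dimers, and binding was detected with antibodies against each partner (one per run). Binding z-scores use the random background probes as reference.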
# [2] = system: LXRa:RXRa (NR concentration 270 nM, RXRa partner concentration 90 nM)
# Procedure, shortened: as §1
# [3] = system: LXRa homodimer (NR concentration 270 nM)
# Procedure, shortened: as §1
# [4] = system: LXRb:RXRa (NR concentration 270 nM, RXRa partner concentration 90 nM)
# Procedure, shortened: as §1
# [5] = system: LXRb homodimer (NR concentration 270 nM)
# Procedure, shortened: as §1
# [6] = system: PPARa:RXRa (NR concentration 270 nM, RXRa partner concentration 90 nM)
# Procedure, shortened: as §1
# [7] = system: PPARg:RXRa (NR concentration 180 nM, RXRa partner concentration 90 nM)
# Procedure, shortened: as §1
# [8] = system: PPARg:RXRa 270nM:90nM, anti-RXR (NR concentration 270 nM, RXRa partner concentration 90 nM)
# Procedure, shortened: as §1
# [9] = system: PPARg:RXRa 30nM:10nM, anti-RXR (NR concentration 30 nM, RXRa partner concentration 10 nM)
# Procedure, shortened: as §1
# [10] = system: PPARg:RXRa 90nM:30nM, anti-RXR (NR concentration 90 nM, RXRa partner concentration 30 nM)
# Procedure, shortened: as §1
# [11] = system: PPARg:RXRa DBDmut IVT, anti-RXR (DBD mutation: RXRa K156A/R161A, NR concentration 270 nM, RXRa partner concentration 90 nM)
# Procedure, shortened: as §1
# [12] = system: PPARg:RXRa IVT, anti-PPARg (NR concentration 270 nM, RXRa partner concentration 90 nM)
# Procedure, shortened: as §1
# [13] = system: PPARg DBDmut:RXRa IVT, anti-PPARg (DBD mutation: PPARg1 K132A/R137A, NR concentration 270 nM, RXRa partner concentration 90 nM)
# Procedure, shortened: as §1
# [14] = system: PPARg DBDmut IVT, anti-PPARg (DBD mutation: PPARg1 K132A/R137A, NR concentration 270 nM)
# Procedure, shortened: as §1
# [15] = system: PPARg homodimer (NR concentration 180 nM)
# Procedure, shortened: as §1
# [16] = system: PXR:RXRa (NR concentration 270 nM, RXRa partner concentration 90 nM)
# Procedure, shortened: as §1
# [17] = system: PXR homodimer (NR concentration 270 nM)
# Procedure, shortened: as §1
# [18] = system: RARa:RXR (NR concentration 270 nM, RXRa partner concentration 90 nM)
# Procedure, shortened: as §1
# [19] = system: RARa homodimer (NR concentration 270 nM)
# Procedure, shortened: as §1
# [20] = system: RARb:RXRa (NR concentration 270 nM, RXRa partner concentration 90 nM)
# Procedure, shortened: as §1
Sequence,PBM binding z-score [1],PBM binding z-score [2],PBM binding z-score [3],PBM binding z-score [4],PBM binding z-score [5],PBM binding z-score [6],PBM binding z-score [7],PBM binding z-score [8],PBM binding z-score [9],PBM binding z-score [10],PBM binding z-score [11],PBM binding z-score [12],PBM binding z-score [13],PBM binding z-score [14],PBM binding z-score [15],PBM binding z-score [16],PBM binding z-score [17],PBM binding z-score [18],PBM binding z-score [19],PBM binding z-score [20]
ATATGTAGGTTATCGGGTCATTCAGTTTGCGCAT,2.98,3.41,2.11,3.16,1.34,4.62,6.73,6.32,3.96,5.64,7.56,7.99,3.73,2.54,2.67,3.75,7.33,3.54,1.75,2.56
TCGAGTAGGCTAGTCGGGGCATTCAGCCAACATA,-0.433,-0.611,-0.763,-0.579,-1.53,-0.209,-0.351,0.0773,0.911,0.101,0.821,0.0917,-1.43,-1.24,-0.694,-0.462,-0.889,-0.446,-1.18,-0.223
TCAGACAGGCGAAGGTAACTCAGGTACGCAGTCG,0.672,1.16,-0.549,0.255,-0.893,0.184,0.517,1.53,3.02,2.41,1.62,-0.431,-0.529,-0.776,-0.126,0.167,-0.281,0.0245,-0.553,0.0079
GCTAACGGGTCAAAGGTTATAGCATGAATAGAAT,7.39,5.26,0.513,5.21,0.0725,6.84,10.4,8.58,9.26,9.13,3.51,5.64,0.399,0.838,1.81,5.59,0.2,7.51,0.254,4.19
CGTCAAAGTTCAACTAAGGTAACGTAAAGCACGC,7.09,6.32,4.44,4.24,1.99,5.14,5.22,5.44,2.32,4.08,0.3,2.33,1.23,0.815,2.8,5.69,3.56,4.67,2.05,5.43
ACAGACAGGTGAGTGAAGGTTACTCAGCTGGACG,0.506,0.708,-0.297,-0.125,-0.739,0.764,0.848,0.505,-0.0853,0.0538,0.352,1.16,0.332,0.037,0.138,0.646,-0.03,0.952,0.201,1.15
GCTAGCAGGCTATTTGGGTCACTCAATGACGGGC,0.127,0.137,-0.259,0.255,-0.646,2.16,1.11,1.36,-0.338,0.706,3.1,3.87,-0.208,-0.897,0.28,0.435,-0.454,1.01,-0.508,1.27
